Screens as filed in PubChem BioAssay.
AmpC inh detg = AmpC beta-lactamase inhibition with detergent present. P00811. AmpC hydrolysis of nitrocefin, absorbance 480 nm, 0.01% Triton. Potency, µM (doses to about 114 µM), for the others: at the highest dose activity change, negative = inhibition, hits mostly inhibitors. 370,000 tested, 0.041% active. AID 485294;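 further: 0% = no-compound wells and -100% = no-enzyme wells; nearly all actives have a fitted effect of over 25% in size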
Target sequence (P00811 whole entry, looked up): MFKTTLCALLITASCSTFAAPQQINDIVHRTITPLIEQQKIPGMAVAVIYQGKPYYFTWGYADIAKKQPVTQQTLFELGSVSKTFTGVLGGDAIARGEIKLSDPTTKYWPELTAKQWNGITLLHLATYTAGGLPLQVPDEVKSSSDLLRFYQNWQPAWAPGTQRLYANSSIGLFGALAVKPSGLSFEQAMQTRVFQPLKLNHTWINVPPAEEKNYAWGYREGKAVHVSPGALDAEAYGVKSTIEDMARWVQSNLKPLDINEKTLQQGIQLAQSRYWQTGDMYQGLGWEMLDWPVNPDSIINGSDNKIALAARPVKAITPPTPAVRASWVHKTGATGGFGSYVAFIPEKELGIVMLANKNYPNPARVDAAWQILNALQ
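20 mM phosphate pH 7.0 + 0.01% (detergent screen) or 0.0001% Triton X-100; 5.3 nM AmpC reagent; cpd preinc 15 min RT; nitrocefin (800 uM stock) to start; A480 q20 s × 4 min; Activity was normalised to no-enzyme and no-compound control wells.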
Sm TGR inh = S. mansoni TGR enzyme inhibition; 360,000 tested, 3% active; Q962Y6; purified TGR, DTNB reduction, TNB absorbance 405 nm; Potency, µM (series often up to 114 µM), inactives show at the top dose activity change, negative = inhibition, hits mostly inhibitors; further: nearly all actives have a fitted effect of over 60% in size
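Kinetic colorimetric format: TGR-catalysed, NADPH-driven DTNB reduction monitored via TNB absorbance. Enzyme dispensed at 20 nM; compound exposure 15 min at room temperature before reaction start.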
AmpC inh no detg = inhibitors of E. coli AmpC beta-lactamase without detergent. AmpC nitrocefin hydrolysis, absorbance 480 nm, 0.0001% Triton. Potency, µM (doses to about 57.1 µM), inactives show top-dose activity change, negative = inhibition, usual class: inhibitors. 330,000 tested, 0.52% active. AID 485341;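 further: plate controls were no compound for no effect and no enzyme for full effect; nearly all actives have a fitted effect of over 20% in size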
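AmpC (5.3 nM in the dispensed reagent) in 20 mM phosphate pH 7.0 with 0.01% (detergent screen) or 0.0001% Triton X-100 was preincubated with compounds for 15 min at room temperature. Nitrocefin was then added from an 800 uM solution, and hydrolysis was followed at 480 nm.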
* hit, by the source's call; u = inconclusive; x = no result shown; [ ] = remark or other dose. Sampled rows, rich in hits. Any-hit rate of the full collection: about 3.3%. The call rests on the fitted dose curve; in most records, active means well fitted curve in the direction sought with a large enough effect; inconclusive means small, poorly fitted or top-dose-only effect, or another doubt; inactive means no such curve, though single readings can be large; an effect the other way counts as inactive or inconclusive. Unless noted, on the % scale 0 is the no-effect control and ±100 the full control effect; potency means the concentration at half of the fitted maximal effect.

SMILES | AmpC inh detg | Sm TGR inh | AmpC inh no detg
COc1ccc2nc(Cl)c(C3CC(c4ccco4)=NN3C(=O)CCCC(=O)O)cc2c1 (configuration not stated) | 4% | 8.9µM* | -15%
CCC(=O)N1N=C(c2ccc(Cl)cc2)CC1c1ccco1 (configuration not stated) | 7% | -6% | 76%
O=C(C1=C(O)C(=O)N(CC2CCCO2)C1c1cccnc1)c1ccco1 (configuration not stated) | u | u | -16%
CCOc1ccc(CNC(=O)C2CCN(C3=NS(=O)(=O)C(c4ccc(C)cc4)=C3CC)CC2)cc1 | -4% | 1% | x
CCOc1ccccc1-c1nc(CN2CCN(C(=O)c3ccco3)CC2)c(C)o1 | -12% | u | 76%
COc1cccc2c1NC(C(=O)O)C1CC=CC21 (configuration not stated) | u | 7.1µM* | -58%
COc1ccc(NC(=S)Nc2cnc3ccccc3c2)c(OC)c1 | -7% | 40µM* | -6%[2.29 µM]
CCCCC(Sc1nc2cc3c(cc2c(=O)n1CCCC(=O)NCc1ccc(OC)cc1)OCO3)C(=O)OCC (configuration not stated) | 8% | 1% | x
COc1ccc(/C=N/OCC(=O)N=Nc2c(O)[nH]c3ccc(Br)cc23)cc1OC | 0% | -7% | 3.2µM*
CCOC(=O)C(NC(C)=O)(Nc1ccc(S(=O)(=O)Nc2cc(C)on2)cc1)C(F)(F)F (configuration not stated) | -2% | -9% | -19%
O=C1CN(C(=O)c2ccc(S(=O)(=O)N3CCCCC3)cc2)C(c2ccc(F)cc2)c2cc(Br)ccc2N1 (configuration not stated) | -6% | -27% | x
CN(C)CCn1c(=O)n(Cc2ccco2)c(=O)c2c3c(sc21)CCCCC3 | -3% | 7% | 117%
CCOc1ccccc1NC(=O)C(OC(=O)c1ccc(NC(=O)CC#N)cc1)c1ccccc1 (configuration not stated) | -12% | -1% | 7.9µM*
O=S(=O)(NCC(c1cccs1)S(=O)(=O)c1ccccc1)c1ccccc1 (configuration not stated) | 0% | 0.32µM* | x
COc1ccc(/C(C)=N/OCC(=O)N=Nc2c(O)[nH]c3ccc(Br)cc23)cc1 | u | 7% | -39%
COCCn1nnnc1C(c1cc2cc(OC)c(OC)cc2[nH]c1=O)N1CCN(c2ccc(O)cc2)CC1 (configuration not stated) | -8% | 11% | -7%
Cc1ccn2c(c1)nc(=S)n2C(=O)c1ccccc1 | u | 0% | -9%
Cc1cccc(C(C)C)c1NC(=O)Cn1c(=O)oc2cc(S(=O)(=O)N3CCCC3)ccc21 | 18% | 3% | x
COC(=O)N1C(=O)[C@@](Cc2ccccc2)(c2ccccc2)N1C(=O)OC | -15% | 3.5µM* | -22%
O=C(NC1CC1)C1=C[C@H](C2CCCCC2)C[C@H](OCCCCO)O1 | -1% | -5% | 123%
Nc1nonc1-c1nc2ccccc2n1CC(=O)Nc1ccccc1C(=O)O | -10% | 5% | x
O=C(CSc1nnc(-c2ccco2)n1Cc1ccccc1)c1ccccc1 | -4% | 45µM* | 15%
COc1ccc(CNC(=O)C2CCNCC2)cc1 | -2% | 45µM* | -14%
Cc1ccn2c(Nc3ccc(C(C)C)cc3)c(-c3cccs3)nc2c1 | -4% | 3% | x
Cc1ccc(S(=O)(=O)NNc2ccccc2)c(C)c1 | 0% | 40µM* | -28%
SMILES | AmpC inh detg | Sm TGR inh | AmpC inh no detg
Cn1cccc1/C=C1\SC(=S)N(NC(=O)c2ccccc2O)C1=O | 2% | -6% | -44%
Cn1nnc(NC(=S)NC(=O)c2ccco2)n1 | -8% | u | -5%
Cc1noc(C)c1S(=O)(=O)NCCc1csc2nc(-c3ccc(F)cc3)nn12 | -3% | -1% | x
Cc1ccc2cc(CN(CC3CCCO3)C(=S)NCc3ccco3)c(=O)[nH]c2c1C (configuration not stated) | 0% | -19% | 105%
Cc1ccc(-n2nc3c(c2NC(=O)c2ccco2)CS(=O)(=O)C3)cc1C | 3% | -25% | -29%
Nc1nc(-c2ccc(-n3nncc3-c3ccco3)cc2)cs1 | -3% | -16% | u
COc1ccc(CCNC(=O)CCc2c(C)c3cc4c(C)c(C)oc4cc3oc2=O)cc1 | 0% | 1% | x
COc1ccc(NC(=O)N2CCN(S(=O)(=O)c3ccc4c(ccn4C)c3)CC2)cc1OC | 20% | -1% | x
NS(=O)(=O)c1ccc(NC(=O)c2ccc(S(=O)(=O)N3CCCCC3)cc2)cc1 | x | x | -26%
CS(=O)(=O)N(CC(=O)N/N=C/c1ccco1)c1ccccc1Br | -5% | -7% | -25%
COc1ccccc1CNS(=O)(=O)c1ccc(F)c(C(=O)Nc2cc(Cl)ccc2OC)c1 | 7% | 2% | x
Cc1ccc(S(=O)(=O)CCc2nnc(N)s2)cc1C | 0% | 0% | -16%
COC(=O)C1(Cc2cc(-c3ccc([N+](=O)[O-])cc3)no2)CCN(C(=O)OC(C)(C)C)CC1 | 0% | 20µM* | 71%
COc1cccc(CNC(=O)c2ccc(-c3nc(CS(=O)(=O)c4ccccc4)c(C)o3)cc2)c1 | 1% | 28µM* | x
CCCCn1c(N)c(N(CCOC)C(=O)c2ccc(-n3c(C)ccc3C)cc2)c(=O)[nH]c1=O | 0% | 40µM* | 52%
Cc1[nH]n(-c2ccccc2)c(=O)c1C(c1ccccc1[N+](=O)[O-])C(C#N)C#N (configuration not stated) | 0% | 8.9µM* | -34%
COc1cc(NC(=O)COCc2cc(-c3ccc(F)cc3)on2)cc(OC)c1OC | 19% | -4% | x
O=C(NC(=S)Nc1ccc2c(c1)OCO2)c1ccccc1 | 5% | 14µM* | -33%
S=c1nc(-c2ccccc2)n(Cc2cccnc2)c2c1CCCC2 | -12% | u | -15%
CN(C)CCNc1c(N)c(=O)oc2ccccc12 | -5% | -25% | 102%
COc1ccccc1NC(=O)CCNS(=O)(=O)c1ccc2c(c1)CCCC(=O)N2 | 27% | 3% | x
OCCN1CCN(CC/C=C2/c3ccccc3Sc3ccc(Cl)cc32)CC1 | -8% | -15% | 227%
COc1ccc(C2c3c(oc4cc(C)cc(C)c4c3=O)C(=O)N2Cc2ccco2)cc1OC (configuration not stated) | 11% | 4% | x
O=C(CCSCCC(=O)NCc1cccs1)NCc1cccs1 | -13% | 40µM* | -19%
